Activity calls are given as the source filed them. Rule for the calls: active = hit-call score of the fitted dose curve at least 0.9, where 1 is the maximum; inactive = score below 0.9.
Assays:
[1] = target: CCAAT/enhancer-binding protein beta (Homo sapiens) (UniProt P17676); assay: ATG_C_EBP_CIS: Attagene CIS-FACTORIAL HepG2 Assay for human CCAAT/Enhancer Binding Protein (C/EBP) beta (AID 2282927); details: HepG2 Attagene cis-factorial transcription factor reporter; actives raise or lower the signal
Sequence of CCAAT/enhancer-binding protein beta (Homo sapiens) (P17676 whole entry, looked up): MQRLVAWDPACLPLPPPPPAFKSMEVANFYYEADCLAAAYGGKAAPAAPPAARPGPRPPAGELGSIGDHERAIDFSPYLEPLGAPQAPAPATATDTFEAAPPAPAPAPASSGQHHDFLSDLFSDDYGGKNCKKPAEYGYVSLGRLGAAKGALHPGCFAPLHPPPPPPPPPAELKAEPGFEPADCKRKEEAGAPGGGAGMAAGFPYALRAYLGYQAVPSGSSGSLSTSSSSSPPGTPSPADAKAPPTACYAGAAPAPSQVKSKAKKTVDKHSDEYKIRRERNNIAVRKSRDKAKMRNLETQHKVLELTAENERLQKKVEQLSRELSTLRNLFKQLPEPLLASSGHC
How it was run: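 Following a 24 h incubation with test chemical, transfected HepG2 cells yielded RNA whose reporter transcripts were quantified by RT-PCR and fluorescent capillary electrophoresis, with DMSO serving as baseline for bidirectional fitting.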

[2] = ATG_CMV_CIS: Attagene CIS-FACTORIAL HepG2 Assay for human CMV (Internal Marker) (AID 2282928); details: HepG2 CMV promoter reporter, transcription factor profiling; actives raise or lower the signal;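 note: endpoint acts as a background internal control marker rather than a target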
How it was run: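 CMV internal-marker background readout in transiently transfected HepG2 cells bearing cis-regulated reporter units. Reporter mRNA is measured 24 h after dosing by RT-PCR and capillary electrophoresis, with bidirectional fitting against DMSO.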

[3] = ATG_DR4_LXR_CIS: Attagene CIS-FACTORIAL HepG2 Assay for human Liver X Receptor (LXR), DR4 submotif (AID 2282929); details: HepG2 Attagene DR4 cis-reporter, mRNA transcription; actives raise or lower the signal
How it was run: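 DR4 cis-reporter in HepG2, 24 h exposure. Detection: RT-PCR, 6-FAM labelling, CE fragment analysis. Endpoint fitted bidirectionally, DMSO = baseline.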

[4] = target: Aryl hydrocarbon receptor (Homo sapiens) (UniProt P35869); assay: ATG_Ahr_CIS: Attagene CIS-FACTORIAL HepG2 Assay for human Aryl Hydrocarbon Receptor (Ahr) (AID 2282930); details: HepG2 AhR cis-factorial reporter transcription; actives raise or lower the signal
Sequence of Aryl hydrocarbon receptor (Homo sapiens) (P35869 whole entry, looked up): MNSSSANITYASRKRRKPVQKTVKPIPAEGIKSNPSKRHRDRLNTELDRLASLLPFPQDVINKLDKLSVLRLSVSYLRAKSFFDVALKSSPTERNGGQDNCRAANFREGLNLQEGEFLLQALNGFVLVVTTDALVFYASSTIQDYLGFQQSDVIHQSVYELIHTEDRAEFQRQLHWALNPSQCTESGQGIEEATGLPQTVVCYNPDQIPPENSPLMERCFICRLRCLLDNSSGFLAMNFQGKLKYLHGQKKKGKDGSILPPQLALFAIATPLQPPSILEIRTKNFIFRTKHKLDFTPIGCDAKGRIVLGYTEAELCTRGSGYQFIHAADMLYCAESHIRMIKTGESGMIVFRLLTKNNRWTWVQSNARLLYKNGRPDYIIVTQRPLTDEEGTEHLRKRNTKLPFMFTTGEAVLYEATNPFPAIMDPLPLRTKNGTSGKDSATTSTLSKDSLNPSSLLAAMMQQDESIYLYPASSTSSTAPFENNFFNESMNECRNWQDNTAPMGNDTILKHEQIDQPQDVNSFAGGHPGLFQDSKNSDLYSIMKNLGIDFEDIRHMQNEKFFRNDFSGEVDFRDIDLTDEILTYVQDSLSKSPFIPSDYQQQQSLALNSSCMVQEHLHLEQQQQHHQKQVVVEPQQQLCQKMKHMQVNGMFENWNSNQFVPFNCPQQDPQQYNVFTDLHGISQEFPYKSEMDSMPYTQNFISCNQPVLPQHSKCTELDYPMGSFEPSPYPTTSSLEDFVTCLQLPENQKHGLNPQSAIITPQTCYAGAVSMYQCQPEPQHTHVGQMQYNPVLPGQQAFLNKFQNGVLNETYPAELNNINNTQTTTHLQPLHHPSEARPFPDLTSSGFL
How it was run: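 Values derive from bidirectional fitting against DMSO negative control. Underlying signal: cis-element reporter mRNA in transiently transfected HepG2, harvested 24 h post-dose and measured by RT-PCR plus capillary electrophoresis.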

[5] = ATG_AP_1_CIS: Attagene CIS-FACTORIAL HepG2 Assay for human Activator Protein 1 (AP-1) (AID 2282931); details: HepG2 Attagene cis-factorial AP-1 reporter mRNA; actives raise or lower the signal
How it was run: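 Cis-regulated reporter units transiently expressed in HepG2 report endogenous transcription-factor activity. Signal: reporter mRNA at 24 h, via RT-PCR and fluorescent capillary electrophoresis. Endpoint derived by bidirectional fitting, DMSO as negative control.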

[6] = ATG_AP_2_CIS: Attagene CIS-FACTORIAL HepG2 Assay for human Activator Protein 2 (AP-2) (AID 2282932); details: HepG2 AP-2 cis-reporter, Attagene transcription factor profiling; actives raise or lower the signal
How it was run: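 HepG2 cells were transiently transfected with multiple cis-promoter reporter transcription units and dosed for 24 h. Reporter mRNA was measured by RT-PCR with capillary electrophoresis fluorescence; bidirectional fits relative to DMSO baseline.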

[7] = ATG_BRE_CIS: Attagene CIS-FACTORIAL HepG2 Assay for human Bone Morphogenetic Protein (BMP) Response Element (BRE) (AID 2282933); details: HepG2 BMP response element reporter, Attagene transcription factor profiling; actives raise or lower the signal
How it was run: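 HepG2 cells transiently transfected with multiplexed cis-element reporter units were dosed with chemical for 24 h. Reporter mRNA was measured by RT-PCR with fluorescent labelling, HpaI digestion and capillary electrophoresis; bidirectional fitting relative to DMSO.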

[8] = target: Transcription factor E2F1 (Homo sapiens) (UniProt Q01094); assay: ATG_E2F_CIS: Attagene CIS-FACTORIAL HepG2 Assay for human E2F Transcription Factor 1 (AID 2282935); details: HepG2 Attagene cis-reporter, E2F reporter RNA transcripts; actives raise or lower the signal
Sequence of Transcription factor E2F1 (Homo sapiens) (Q01094 whole entry, looked up): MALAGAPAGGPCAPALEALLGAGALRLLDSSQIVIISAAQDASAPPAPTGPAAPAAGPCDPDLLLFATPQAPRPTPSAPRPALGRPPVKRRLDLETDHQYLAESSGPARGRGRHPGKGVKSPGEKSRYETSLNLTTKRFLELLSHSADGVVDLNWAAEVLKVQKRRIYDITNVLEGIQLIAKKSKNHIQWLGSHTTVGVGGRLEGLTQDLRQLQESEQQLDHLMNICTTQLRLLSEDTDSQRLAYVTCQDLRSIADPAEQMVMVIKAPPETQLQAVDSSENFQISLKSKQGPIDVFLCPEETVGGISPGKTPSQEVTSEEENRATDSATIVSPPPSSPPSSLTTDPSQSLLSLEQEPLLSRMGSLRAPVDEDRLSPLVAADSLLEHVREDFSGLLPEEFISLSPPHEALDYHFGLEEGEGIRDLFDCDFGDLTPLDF
How it was run: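 HepG2 cells transiently transfected with multiplexed cis-element reporter units, dosed for 24 h. Reporter mRNA measured by RT-PCR, 6-FAM primer-extension labeling, HpaI digestion and capillary electrophoresis; bidirectional fit versus DMSO baseline.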

[9] = ATG_E_Box_CIS: Attagene CIS-FACTORIAL HepG2 Assay for human Enhancer Box (E-box) (AID 2282936); details: HepG2 E-box cis-reporter transcription, actives raise or lower the signal
How it was run: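 HepG2 cells transiently transfected with multiplexed cis-element reporter units sensing endogenous transcription factor activity; 24 h compound exposure. Reporter mRNA measured by RT-PCR, 6-FAM primer extension, HpaI digestion and capillary electrophoresis; bidirectional fit versus DMSO.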

[10] = ATG_EGR_CIS: Attagene CIS-FACTORIAL HepG2 Assay for human Early Growth Response 1 (EGR1) (AID 2282938); details: HepG2 Attagene CIS-FACTORIAL EGR reporter mRNA; actives raise or lower the signal
How it was run: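 Endpoint derived by bidirectional fitting versus DMSO vehicle. Method: cis-promoter reporter units transfected into HepG2, 24 h dosing, RNA isolation, RT-PCR with 6-FAM primer extension and HpaI digestion, then capillary electrophoresis fluorescence detection.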

[11] = ATG_M_19_CIS: Attagene CIS-FACTORIAL HepG2 Assay for M19 Transcription Factor (Internal Marker) (AID 2282939); details: HepG2 Attagene CIS-FACTORIAL M19 internal marker reporter; actives raise or lower the signal
How it was run: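 HepG2 cells transiently transfected with cis-regulated multiple reporter transcription units were dosed for 24 h; reporter mRNA was quantified by RT-PCR, 6-FAM primer-extension labelling, HpaI digestion and capillary electrophoresis, with bidirectional fitting against DMSO baseline.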

[12] = ATG_ERE_CIS: Attagene CIS-FACTORIAL HepG2 Assay for Estrogen Response Element (ERE) (AID 2282940); details: HepG2 ERE cis-reporter, Attagene RNA transcript; actives raise or lower the signal
How it was run: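 HepG2 cells transiently transfected with cis-promoter-driven multiplexed reporter transcription units report endogenous TF activity. After 24 h compound exposure, reporter mRNA is quantified by RT-PCR with capillary electrophoresis fluorescence; bidirectional fitting versus DMSO baseline.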

[13] = ATG_Ets_CIS: Attagene CIS-FACTORIAL HepG2 Assay for human Erythroblast Transformation Specific (ETS) (AID 2282941); details: HepG2 ETS cis-reporter transcription, actives raise or lower the signal
How it was run: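 HepG2 cells transfected with multiple cis-regulated reporter units measuring endogenous ETS-driven transcription, 24 h after dosing. Reporter mRNA quantified by RT-PCR with capillary electrophoresis; bidirectional fit relative to DMSO.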

[14] = target: Hepatocyte nuclear factor 3-beta (Homo sapiens) (UniProt Q9Y261); assay: ATG_FoxA2_CIS: Attagene CIS-FACTORIAL HepG2 Assay for human Forkhead box A2 (FOXA2) (AID 2282942); details: HepG2 cis-reporter transcription factor activity, 24 h; actives raise or lower the signal
Sequence of Hepatocyte nuclear factor 3-beta (Homo sapiens) (Q9Y261 whole entry, looked up): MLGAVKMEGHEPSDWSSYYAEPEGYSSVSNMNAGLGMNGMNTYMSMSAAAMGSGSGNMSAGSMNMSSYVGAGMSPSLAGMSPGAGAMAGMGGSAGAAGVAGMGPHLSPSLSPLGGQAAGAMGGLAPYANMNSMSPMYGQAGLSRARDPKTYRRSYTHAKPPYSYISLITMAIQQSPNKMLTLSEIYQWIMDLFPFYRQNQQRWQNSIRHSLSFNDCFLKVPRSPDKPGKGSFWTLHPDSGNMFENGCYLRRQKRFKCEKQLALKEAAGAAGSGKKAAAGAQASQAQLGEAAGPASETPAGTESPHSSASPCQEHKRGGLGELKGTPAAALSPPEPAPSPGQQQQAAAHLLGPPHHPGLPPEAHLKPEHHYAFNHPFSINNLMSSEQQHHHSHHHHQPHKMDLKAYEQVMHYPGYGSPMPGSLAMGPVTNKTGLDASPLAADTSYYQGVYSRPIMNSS
How it was run: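 Measured: reporter mRNA induction or loss in HepG2 transiently carrying multiple cis-regulated reporter units, 24 h after dosing. Quantified by RT-PCR plus capillary electrophoresis, normalised to DMSO.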

[15] = ATG_FoxO_CIS: Attagene CIS-FACTORIAL HepG2 Assay for human Forkhead box O (FoxO) (AID 2282943); details: HepG2 Attagene cis-reporter, FoxO element, mRNA; actives raise or lower the signal
How it was run: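 Values reflect reporter mRNA induction or loss in HepG2 cells 24 h post-dosing, fitted bidirectionally with DMSO as negative control and baseline. Detection used RT-PCR and fluorescence capillary electrophoresis.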

[16] = ATG_GATA_CIS: Attagene CIS-FACTORIAL HepG2 Assay for human GATA Binding Protein (AID 2282944); details: HepG2 GATA cis-element reporter, Attagene multiplex mRNA; actives raise or lower the signal
How it was run: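 HepG2 cells transiently transfected with multiplexed cis-element reporter units reflecting endogenous transcription factor activity; reporter mRNA measured after 24 h dosing by RT-PCR, 6-FAM labeling, HpaI digestion and capillary electrophoresis. Bidirectional fitting versus DMSO baseline.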

[17] = ATG_GLI_CIS: Attagene CIS-FACTORIAL HepG2 Assay for human Zinc Finger Protein GLI1 (AID 2282945); details: HepG2, Attagene cis-factorial reporter mRNA, GLI element; actives raise or lower the signal
How it was run: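 HepG2 cells transiently transfected with cis-promoter multiplexed reporter units report endogenous transcription factor activity. After 24 h chemical exposure, reporter mRNA was quantified by RT-PCR, 6-FAM labelling, HpaI digestion and capillary electrophoresis, with bidirectional fitting against DMSO.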

[18] = ATG_M_61_CIS: Attagene CIS-FACTORIAL HepG2 Assay for M61 Transcription Factor (Internal Marker) (AID 2282937); details: HepG2 Attagene CIS-FACTORIAL M61 internal marker reporter; actives raise or lower the signal
How it was run: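 Background-control endpoint: HepG2 cells with cis-regulated reporter constructs, 24 h exposure, reporter mRNA detected via fluorescent primer extension and capillary electrophoresis; values from bidirectional fitting with DMSO baseline.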

[19] = target: Retinoic acid receptor alpha (Homo sapiens) (UniProt P10276); assay: ATG_DR5_RAR_CIS: Attagene CIS-FACTORIAL HepG2 Assay for human Retinoic Acid Receptor Alpha (RARE), DR5 submotif (AID 2282934); details: HepG2 Attagene cis-factorial RARE DR5 reporter, mRNA; actives raise or lower the signal
Sequence of Retinoic acid receptor alpha (Homo sapiens) (P10276 whole entry, looked up): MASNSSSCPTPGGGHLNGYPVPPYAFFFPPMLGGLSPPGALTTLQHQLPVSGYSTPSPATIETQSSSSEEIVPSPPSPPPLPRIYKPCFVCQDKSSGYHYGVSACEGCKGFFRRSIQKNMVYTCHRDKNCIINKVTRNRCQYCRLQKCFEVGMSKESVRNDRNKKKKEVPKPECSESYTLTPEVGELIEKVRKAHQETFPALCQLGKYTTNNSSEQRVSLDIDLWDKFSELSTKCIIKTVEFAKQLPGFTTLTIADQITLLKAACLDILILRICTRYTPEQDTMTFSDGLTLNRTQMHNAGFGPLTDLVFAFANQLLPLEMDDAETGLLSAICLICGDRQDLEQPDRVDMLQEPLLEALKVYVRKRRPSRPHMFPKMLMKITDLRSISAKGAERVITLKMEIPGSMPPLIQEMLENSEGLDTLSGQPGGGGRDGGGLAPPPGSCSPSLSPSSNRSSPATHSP
How it was run: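 Endpoint fitted in both directions relative to DMSO as negative control. It reflects DR5 cis-element reporter mRNA induction in transiently transfected HepG2 cells, measured 24 h after dosing through RT-PCR and fluorescent capillary electrophoresis.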

CC(c1cc2ccccc2s1)N(O)C(N)=O (stereo not drawn)
outcome [1]: inactive | outcome [2]: inactive | outcome [3]: inactive | AC50 [4]: 38.2 µM (active) | outcome [5]: inactive | outcome [6]: inactive | outcome [7]: inactive | outcome [8]: inactive | outcome [9]: inactive | outcome [10]: inactive | outcome [11]: inactive | outcome [12]: inactive | outcome [13]: inactive | outcome [14]: inactive | outcome [15]: inactive | outcome [16]: inactive | outcome [17]: inactive

CC(CCO)CCc1ccccc1 (stereo not drawn)
outcome [1]: inactive | outcome [3]: inactive | outcome [4]: inactive | outcome [5]: inactive | outcome [6]: inactive | outcome [7]: inactive | outcome [8]: inactive | outcome [9]: inactive | outcome [18]: inactive | outcome [10]: inactive | outcome [11]: inactive | outcome [13]: inactive | outcome [14]: inactive | outcome [15]: inactive | outcome [16]: inactive | outcome [17]: inactive

C=CC(=O)OCC(O)COc1ccccc1 (stereo not drawn)
outcome [1]: inactive | outcome [2]: inactive | AC50 [3]: 32 µM (active) | outcome [4]: inactive | AC50 [6]: 26.8 µM (active) | AC50 [7]: 82.8 µM (active) | outcome [8]: inactive | AC50 [9]: 38.8 µM (active) | outcome [18]: inactive | AC50 [10]: 64.3 µM (active) | outcome [11]: inactive | outcome [14]: inactive | AC50 [15]: 25.2 µM (active) | outcome [16]: inactive | outcome [17]: inactive

Nc1nc2ccc([N+](=O)[O-])cc2s1
outcome [1]: inactive | outcome [2]: inactive | outcome [3]: inactive | AC50 [4]: 5.26 µM (active) | outcome [5]: inactive | outcome [6]: inactive | outcome [19]: inactive | outcome [8]: inactive | outcome [9]: inactive | outcome [18]: inactive | outcome [10]: inactive | outcome [11]: inactive | outcome [13]: inactive | outcome [14]: inactive | outcome [15]: inactive | outcome [16]: inactive | outcome [17]: inactive

O=C(O)CCCCCCCCCCC(=O)O
outcome [1]: inactive | outcome [3]: inactive | outcome [4]: inactive | outcome [5]: inactive | outcome [6]: inactive | outcome [7]: inactive | outcome [8]: inactive | outcome [9]: inactive | outcome [18]: inactive | outcome [10]: inactive | outcome [11]: inactive | outcome [12]: inactive | outcome [13]: inactive | outcome [14]: inactive | outcome [15]: inactive | outcome [16]: inactive | outcome [17]: inactive

O=C1c2ccccc2C(=O)N1SC1CCCCC1
outcome [1]: inactive | AC50 [3]: 170 µM (active) | AC50 [4]: 26.9 µM (active) | AC50 [5]: 84.5 µM (active) | AC50 [6]: 129 µM (active) | AC50 [7]: 75.1 µM (active) | outcome [8]: inactive | AC50 [11]: 186 µM (active) | AC50 [12]: 66.4 µM (active) | AC50 [13]: 159 µM (active) | outcome [14]: inactive | AC50 [15]: 172 µM (active) | AC50 [16]: 144 µM (active) | outcome [17]: inactive

CC(CC(C)(C)C)CC(C)(C)CC(C)(C)C (stereo not drawn)
outcome [1]: inactive | outcome [3]: inactive | outcome [4]: inactive | outcome [5]: inactive | outcome [6]: inactive | outcome [7]: inactive | outcome [8]: inactive | outcome [9]: inactive | outcome [18]: inactive | outcome [10]: inactive | outcome [11]: inactive | outcome [13]: inactive | outcome [14]: inactive | outcome [15]: inactive | outcome [16]: inactive | outcome [17]: inactive

CN(C)CCCN
outcome [1]: inactive | outcome [2]: inactive | outcome [3]: inactive | outcome [5]: inactive | outcome [6]: inactive | outcome [7]: inactive | outcome [8]: inactive | outcome [9]: inactive | outcome [18]: inactive | outcome [10]: inactive | outcome [11]: inactive | outcome [13]: inactive | outcome [14]: inactive | outcome [15]: inactive | outcome [16]: inactive | outcome [17]: inactive

— PubChem BioAssay (EPA / NIEHS)
